Source: PubChem BioAssay (Tox21)
Inconclusive results are not listed. Where a call stands in place of a potency, no number is given. Values without a mark were called inactive. Calls of active or inactive are those of the source. Calls come from the whole dose curve; as a rule, active = well fitted cell-killing curve with a large enough effect in the repeat runs; inconclusive = weak or mixed curves; inactive = flat fitted curve, though single readings scatter.
Potency is the fitted concentration of half-maximal effect.

Assay: qHTS assay to identify small molecule antagonists of the estrogen receptor beta (ER-beta) signaling pathway - cell viability counter screen (AID 1259382); note: nearly all actives have a fitted effect of over 55% in size
Conditions: ER-beta-UAS-bla HEK293T viability, CellTiter-Glo luminescence, 16 h; series mostly up to 92.4 µM
From the text: U.S. Tox21 Program National Center for Advancing Translational Sciences [NCATS] NIH Chemical Genomics Center [NCGC] U.S. Environmental Protection Agency [EPA] National Institutes of Environmental Health Sciences [NIEHS] National Toxicology Program [NTP] U.S. Food and Drug Administration [FDA] Tox21 Assay Overview: Estrogen receptor (ER), a nuclear hormone receptor, plays an important role in development, metabolic homeostasis and reproduction. Two subtypes of ER, ER-alpha and ER-beta, have similar expression patterns with some uniqueness in both types. Endocrine disrupting chemicals (EDCs) and their interactions with steroid hormone receptors like ER causes disruption of normal endocrine function. To identify the compounds that inhibit ER signaling, an ER-beta-UAS-bla GripTite cell line (Life Technologies, Madison, WI, USA) containing a beta-lactamase reporter gene under the control of an UAS response element was used to screen Tox21 10K compound library. The cytotoxicity of the Tox21 compound library against the ER-beta-bla cell line was tested in parallel by measuring the cell viability using CellTiter-Glo assay in the same wells.
Tox21 Assay Protocol Summary: ER-beta-UAS-bla HEK293T cells were dispensed at 2,000 cells/4 uL of assay medium containing 2% charcoal stripped FBS per well into black wall/clear-bottom 1536-well plates using a Multidrop Combi (ThermoFisher Scientific, Waltham, MA) dispenser. After the assay plates were incubated at a 37C and 5% CO2 for 6 hr, 23 nL of compounds dissolved in DMSO, positive controls or DMSO only was transferred to the assay plate by a Pintool station (Kalypsys, San Diego, CA), followed by addition of 1 uL (1nM as final concentration) of 17-beta-estradiol (E2) in assay medium using a Flying Reagent Dispenser (FRD, Aurora Discovery, San Diego, CA). The plates were incubated at 37C and 5% CO2 for 16 hr. Then 1 uL of LiveBLAzer B/G FRET substrate was added using a Flying Reagent Dispenser, the plates were incubated at room temperature for 2 hours, and fluorescence intensity was measured by an Envision plate reader (PerkinElmer, Shelton, CT). For cell viability readout that measures cytotoxicity, 4 uL/well of CellTiter-Glo reagent was added into the assay plates using a FRD. After 30 min incubation at room temperature, the luminescence intensity in the plates was measured using a ViewLux (PerkinElmer) plate reader.
With `Cl/C=C\C[N+]12CN3CN(CN(C3)C1)C2` the Potency was “inactive”.
In the case of `CC[C@H]1C[C@H]2[C@@H]3CCC4=CC(=O)CC[C@@H]4[C@H]3CC[C@]2(C)[C@H]1O`, the Potency is reported as “inactive”.
For `NC(=O)C(Cl)(Cl)Cl`, the Potency was “inactive”.
With `c1ccc(C2CC2)c(OCC2=NCCN2)c1` the Potency was “inactive”.
For `ClCCCCBr`, the Potency was “inactive”.
For `CCOC(=O)[C@]1(c2ccccc2)Oc2ccccc2[C@@H]1N`, the Potency was “inactive”.
For `CCCC(Cn1cncn1)c1ccc(Cl)cc1Cl` (stereo not given), the Potency was “inactive”.
In the case of `N#Cc1ccc(Cl)cc1`, the Potency is reported as “inactive”.
In the case of `COCC(C)N(C(=O)CCl)c1c(C)csc1C` (stereo not given), the Potency is reported as “inactive”.
For `CCOc1nc(F)cc2nc(S(=O)(=O)Nc3c(Cl)cccc3Cl)nn12`, the Potency was “inactive”.
For `O=C(CBr)c1ccccc1`, the Potency was “inactive”.
In the case of `N#Cc1cc(I)c(O)c(I)c1`, the Potency is reported as “inactive”.
With `CCOc1ccc(C(C)(C)COCc2cccc(Oc3ccccc3)c2)cc1` the Potency was “inactive”.
With `COP(=S)(Oc1cc(Cl)c(Br)cc1Cl)c1ccccc1` (stereo not given) the Potency was “inactive”.
In the case of `Nc1ccc(N=Nc2ccc(-c3ccc(N=Nc4c(S(=O)(=O)O)cc5cc(S(=O)(=O)O)c(N=Nc6ccccc6)c(O)c5c4N)cc3)cc2)c(N)c1`, the Potency is reported as “inactive”.
For `CN(N=O)c1ccc([N+](=O)[O-])cc1`, the Potency was “inactive”.
With `C[C@@H]1CC[C@H]2[C@@H](C)C(=O)O[C@@H]3O[C@@]4(C)CC[C@@H]1[C@]32OO4` the Potency was “inactive”.
With `Cc1ccc(-c2c(Cl)nc(C#N)n2S(=O)(=O)N(C)C)cc1` the Potency was 27.3 µM (active).
In the case of `CCOP(=O)(OCC)O/C(=C/Cl)c1ccc(Cl)cc1Cl`, the Potency is reported as “inactive”.
`NCC(CC(=O)O)c1ccc(Cl)cc1` (stereo not given) showed an activity change, negative = cytotoxicity of 5.5% [at 0.349 µM].
With `CCCCNP(N)(N)=S` the Potency was “inactive”.
In the case of `CCC(Br)(CC)C(=O)NC(N)=O`, the Potency is reported as “inactive”.
With `CCCN(CCCl)c1c([N+](=O)[O-])cc(C(F)(F)F)cc1[N+](=O)[O-]` the Potency was “inactive”.
For `N#CCC#N`, the Potency was “inactive”.
In the case of `O=C(CBr)OCc1ccccc1`, the Potency is reported as “inactive”.
In the case of `CC1CC(CC2CCC(N)C(C)C2)CCC1N` (stereo not given), the Potency is reported as “inactive”.
In the case of `COc1nn(CSP(=S)(OC)OC)c(=O)s1`, the Potency is reported as “inactive”.
With `CCO[C@H]1O[C@@H]2OC3(C)CC[C@H]4[C@H](C)CC[C@@H]([C@H]1C)[C@@]24OO3` the Potency was “inactive”.
In the case of `OC(c1ccc(Cl)cc1)(c1ccc(Cl)cc1)c1cccnc1`, the Potency is reported as “inactive”.
In the case of `ClCc1cccc(Cl)c1`, the Potency is reported as “inactive”.
For `CN1C(=O)NC(=O)C(C)(C2=CCCCC2)C1=O` (stereo not given), the Potency was “inactive”.
In the case of `ClC=C(Cl)Cl`, the Potency is reported as “inactive”.
For `C=CC[C@]1(O)CC[C@H]2[C@@H]3CCC4=CC(=O)CCC4=C3C=C[C@@]21C`, the Potency was “inactive”.
With `CC(C)(CCl)C(=O)Cl` the Potency was “inactive”.
In the case of `C=CC(=O)NCNC(=O)C=C`, the Potency is reported as “inactive”.
`CO[C@@H]1[C@H](OC(=O)NC(=O)CCl)CC[C@]2(CO2)[C@H]1[C@@]1(C)O[C@@H]1CC=C(C)C` gave an activity change, negative = cytotoxicity of -10.8% [at 19 µM].
With `CC(C)O.CC(C)O.OCCN(CCO)CCO.OCCN(CCO)CCO.[Ti]` the Potency was “inactive”.
In the case of `C[C@]12CC[C@H]3[C@@H](CCC4=CC(=O)CC[C@@H]43)[C@@H]1CC[C@@H]2OC(=O)CCC1CCCCC1`, the Potency is reported as “inactive”.
In the case of `CC(Cl)C(C)Cl` (stereo not given), the Potency is reported as “inactive”.
In the case of `O=Cc1ccc(Cl)cc1Cl`, the Potency is reported as “inactive”.
